From PMC5540273 (PLoS ONE, 2017) come the findings set out here.

Test systems include SRPK2; SRPK3; STK16; STK33; STK35; STK36; STK39; SYK; SgK110; TAOK1; TAOK2; TAOK3; TBK1; TEC; TESK1; TGFBR1; TGFBR2; TIE1.
Common to all, as to settings: concentration: 1 μM, replicates: in singlicate; n = 1
For another assay, the system named is T1, TAK1.
T1 construct: gene MAP3K7

In another assay the test system is T2, TIE2.
T2 construct: gene TEK
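Further: KINOMEscan kinase panel screen.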

As for `Fc1ccc(-c2nc3n(c2-c2ccncc2)CCS3)cc1` [GI98581], the “%Inh” value in the assay with SRPK2 amounted to 0%; in the assay on SRPK3, 0%; with STK16 it was 0%; in the assay with STK33, 1%; with STK35, 0%; in the assay with STK36, 7%. For the same compound, the “%Inh” value in the assay with STK39 is 0%; with SYK, 28%; with SgK110 it was 0%; in the assay on TAK1, 0%; with TAOK1, 0%; in the assay on TAOK2, 0%. Also, the “%Inh” value in the assay with TAOK3 is 0%; with TBK1, 5%; in the assay on TEC it was 1%; with TESK1 it was 23%; in the assay on TGFBR1 it was 26%; in the assay on TGFBR2, 8%. Moreover, the results for the “%Inh” value with TIE1 and in the assay with TIE2 were 19% and 0%, respectively.
Regarding `Cc1nccc(-c2c(-c3ccc(F)cc3)ncn2CCCN2CCOCC2)n1.Cl` [SB-282975], the “%Inh” value is given as 0% in the assay with SRPK2; 0% in the assay on SRPK3; 0% in the assay with STK16; 14% in the assay with STK33; 0% in the assay with STK35; 10% with STK36. Besides, the “%Inh” value in the assay on STK39 is 28%; with SYK it was 28%; with SgK110, 26%; with TAK1, 26%; in the assay with TAOK1, 4%; in the assay on TAOK2 it was 12%. Besides, the “%Inh” value in the assay on TAOK3 came out at 0%; in the assay on TBK1, 16%; with TEC, 15%; with TESK1 it was 37%; in the assay on TGFBR1, 1%; with TGFBR2, 0%. Besides, the “%Inh” value is 0% with TIE1 and 99.9% in the assay on TIE2.
For the compound `COc1ccc2cc(-c3nc(-c4ccccc4C(C)C)[nH]c3-c3ccncc3)ccc2c1` [SB-660566], the “%Inh” value is 0% with SRPK2; 0% in the assay with SRPK3; 9% in the assay with STK16; 0% in the assay with STK33; 38% with STK35; 41% with STK36. Further, the “%Inh” value with STK39 was found to be 31%; with SYK, 10%; with SgK110, 0%; with TAK1 it was 0%; in the assay with TAOK1, 0%; with TAOK2 it was 0%. For the same compound, the “%Inh” value in the assay on TAOK3 worked out at 0%; in the assay with TBK1, 0%; with TEC, 17%; in the assay with TESK1 it was 32%; in the assay on TGFBR1, 80%; in the assay on TGFBR2 it was 42%. Also, the “%Inh” value with TIE1 worked out at 69%; in the assay on TIE2 it was 97%.
Turning to `CC[C@@H]1CO[C@H](C(=O)Nc2ccccc2)CN1c1cc(-c2ccc3c(N)n[nH]c3c2)nc(NC)n1` [GSK2376236], the “%Inh” value in the assay on SRPK2 is recorded as 0%; in the assay with SRPK3, 0%; in the assay on STK16, 21%; in the assay with STK33, 2%; in the assay on STK35, 0%; in the assay on STK36 it was 0%. Moreover, the “%Inh” value in the assay on STK39 worked out at 0%; with SYK, 0%; in the assay with SgK110 it was 0%; in the assay with TAK1, 6%; in the assay on TAOK1 it was 0%; with TAOK2, 1%. For the same compound, the “%Inh” value with TAOK3 was 0%; in the assay with TBK1, 31%; with TEC it was 0%; in the assay with TESK1, 0%; in the assay on TGFBR1, 9%; in the assay on TGFBR2, 0%. Moreover, the “%Inh” value in the assay on TIE1 worked out at 4%; in the assay on TIE2, 0%.
With `COc1cccc(C2=C(Nc3cc(Cl)c(O)c(Cl)c3)C(=O)NC2=O)c1` [SB-390767], the “%Inh” value in the assay on SRPK2 came out at 5%; with SRPK3, 24%; in the assay on STK16, 11%; in the assay with STK33, 0%; with STK35, 0%; in the assay on STK36 it was 0%. For the same compound, the “%Inh” value in the assay on STK39 stood at 0%; in the assay with SYK it was 0%; in the assay on SgK110, 0%; with TAK1, 0%; in the assay with TAOK1, 69%; with TAOK2, 0%. Moreover, the “%Inh” value was 29% with TAOK3; 0% in the assay on TBK1; 1% with TEC; 0% in the assay on TESK1; 0% in the assay with TGFBR1; 30% in the assay on TGFBR2. The “%Inh” value in the assay on TIE1 and in the assay on TIE2 was 0% throughout.
Take `Cc1ccccc1Cn1ccn2c(=O)cc(N3CCOCC3)nc12` [GSK2269905]: the “%Inh” value with SRPK2, in the assay with SRPK3, in the assay on STK16, with STK33, with STK35 and in the assay with STK36 was 0% in each case. Also, the “%Inh” value was 12% in the assay on STK39; 23% in the assay on SYK; 0% in the assay with SgK110; 0% with TAK1; 0% with TAOK1; 0% with TAOK2. In addition, the “%Inh” value in the assay with TAOK3 stood at 0%; in the assay with TBK1, 0%; in the assay on TEC it was 16%; with TESK1, 15%; in the assay with TGFBR1 it was 0%; in the assay with TGFBR2 it was 0%. Besides, the “%Inh” value in the assay with TIE1 and with TIE2 was 0% in each case.
For `NS(=O)(=O)c1cccc(N/C=C2\C(=O)Nc3ccc(S(=O)(=O)Cc4c(Cl)cccc4Cl)cc32)c1` [GSK398099], the “%Inh” value in the assay on SRPK2 was determined as 0%; with SRPK3, 0%; in the assay with STK16, 19%; with STK33 it was 0%; with STK35, 0%; with STK36, 0%. In addition, the “%Inh” value in the assay on STK39 is 0%; in the assay with SYK, 0%; in the assay with SgK110 it was 0%; in the assay with TAK1, 0%; in the assay with TAOK1, 0%; in the assay on TAOK2, 2%. In addition, the “%Inh” value in the assay with TAOK3 came to 10%; in the assay with TBK1 it was 37%; in the assay on TEC, 6%; with TESK1, 9%; in the assay with TGFBR1, 0%; in the assay with TGFBR2 it was 0%. The “%Inh” value with TIE1 and in the assay on TIE2 was 0% each time.
With `CNCc1ccc2nc(NC(=O)c3ccc(C(C)(C)C)cc3)cn2c1`, the “%Inh” value in the assay on SRPK2 worked out at 5%; with SRPK3, 0%; in the assay with STK16 it was 0%; in the assay on STK33 it was 1%; in the assay on STK35, 0%; in the assay on STK36 it was 11%. In addition, the “%Inh” value was determined as 42% with STK39; 2% in the assay on SYK; 9% in the assay on SgK110; 20% in the assay with TAK1; 100% with TAOK1; 22% with TAOK2. Besides, the “%Inh” value in the assay on TAOK3 was determined as 93.2%; with TBK1 it was 0%; in the assay on TEC, 2%; with TESK1 it was 0%; in the assay on TGFBR1, 3%; in the assay on TGFBR2, 2%. The “%Inh” value in the assay on TIE1 came to 6%; with TIE2 it was 4%.
As for `COc1cccc(CNC(=O)NC2CCN(c3ccnc(Nc4ccc(F)cc4)n3)C2)c1` (centres unmarked) [GSK1379723], the “%Inh” value is on record as 0% with SRPK2; 16% in the assay on SRPK3; 10% in the assay on STK16; 0% with STK33; 5% in the assay with STK35; 0% in the assay on STK36. Further, the “%Inh” value in the assay with STK39 was 10%; with SYK it was 18%; in the assay on SgK110, 1%; in the assay on TAK1, 0%; with TAOK1, 0%; in the assay with TAOK2, 0%. Besides, the “%Inh” value is 0% in the assay with TAOK3; 0% in the assay with TBK1; 7% with TEC; 100% with TESK1; 21% in the assay with TGFBR1; 0% in the assay on TGFBR2. Also, the “%Inh” value in the assay with TIE1 was 24%; in the assay with TIE2, 0%.
Regarding `CS(=O)(=O)CCNCc1nc(-c2ccc3ncnc(Nc4ccc5c(cnn5Cc5ccccc5)c4)c3c2)cs1.Cl.Cl` [GW569716], the “%Inh” value in the assay with SRPK2 was 33%; in the assay with SRPK3, 9%; in the assay with STK16, 0%; in the assay with STK33 it was 0%; with STK35 it was 0%; in the assay on STK36 it was 0%. For the same compound, the “%Inh” value in the assay with STK39 is on record as 0%; in the assay on SYK, 13%; in the assay with SgK110, 0%; with TAK1 it was 0%; in the assay on TAOK1 it was 0%; in the assay with TAOK2 it was 0%. Moreover, the “%Inh” value in the assay on TAOK3 was 0%; in the assay on TBK1, 0%; with TEC, 0%; in the assay with TESK1, 21%; with TGFBR1, 27%; in the assay with TGFBR2, 0%. In addition, the “%Inh” value in the assay on TIE1 and with TIE2 was 0% each time.
